Measured values reported in ChEMBL document CHEMBL3988442, “University of Dundee, Small-Polar-MMV Screening Library” (2021).
For part of these data: Measured potencies and affinities stand elsewhere.

What was measured:
Parameters in all cases: scale not given: direction of the effect not stated beside the values
[1] = molecular target: Protein translocase subunit SecA (Escherichia coli (strain K12)) (UniProt P10408); assay: Assay to Identify E. coli SecA ATPase Inhibitors; type: functional; conditions: 30 µM
Sequence of Protein translocase subunit SecA (Escherichia coli (strain K12)) (P10408 whole entry): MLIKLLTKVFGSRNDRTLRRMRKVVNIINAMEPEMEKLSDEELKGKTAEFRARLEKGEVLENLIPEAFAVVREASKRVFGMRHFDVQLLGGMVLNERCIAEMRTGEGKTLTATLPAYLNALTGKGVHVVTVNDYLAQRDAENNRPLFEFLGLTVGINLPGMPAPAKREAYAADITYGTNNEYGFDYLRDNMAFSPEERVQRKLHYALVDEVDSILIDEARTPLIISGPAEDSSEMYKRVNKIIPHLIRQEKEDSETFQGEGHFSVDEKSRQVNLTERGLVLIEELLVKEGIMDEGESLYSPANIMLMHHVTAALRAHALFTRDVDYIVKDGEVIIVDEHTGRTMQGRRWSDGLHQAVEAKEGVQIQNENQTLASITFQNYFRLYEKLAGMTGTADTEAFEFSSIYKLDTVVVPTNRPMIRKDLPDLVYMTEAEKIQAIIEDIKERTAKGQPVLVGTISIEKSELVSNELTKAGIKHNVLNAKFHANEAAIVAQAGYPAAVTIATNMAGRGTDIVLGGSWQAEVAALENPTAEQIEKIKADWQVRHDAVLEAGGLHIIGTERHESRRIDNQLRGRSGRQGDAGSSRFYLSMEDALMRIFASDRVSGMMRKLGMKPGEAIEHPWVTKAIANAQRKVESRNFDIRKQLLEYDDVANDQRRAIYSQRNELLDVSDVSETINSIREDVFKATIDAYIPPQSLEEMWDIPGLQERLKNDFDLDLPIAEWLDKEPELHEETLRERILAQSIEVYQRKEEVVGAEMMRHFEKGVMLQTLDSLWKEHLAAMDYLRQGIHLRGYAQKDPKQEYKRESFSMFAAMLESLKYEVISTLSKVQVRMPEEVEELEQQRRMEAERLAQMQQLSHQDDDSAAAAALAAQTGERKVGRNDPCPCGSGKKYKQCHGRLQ

[2] = molecular target: T1, Ubiquitin-activating enzyme e1, putative (Leishmania donovani (strain BPK282A1)) (UniProt E9BSI1); assay: Leishmania donovani Ubiquitin Activating Enzyme (LdE1); type: functional; conditions: 30 µM
T1 sequence (whole entry): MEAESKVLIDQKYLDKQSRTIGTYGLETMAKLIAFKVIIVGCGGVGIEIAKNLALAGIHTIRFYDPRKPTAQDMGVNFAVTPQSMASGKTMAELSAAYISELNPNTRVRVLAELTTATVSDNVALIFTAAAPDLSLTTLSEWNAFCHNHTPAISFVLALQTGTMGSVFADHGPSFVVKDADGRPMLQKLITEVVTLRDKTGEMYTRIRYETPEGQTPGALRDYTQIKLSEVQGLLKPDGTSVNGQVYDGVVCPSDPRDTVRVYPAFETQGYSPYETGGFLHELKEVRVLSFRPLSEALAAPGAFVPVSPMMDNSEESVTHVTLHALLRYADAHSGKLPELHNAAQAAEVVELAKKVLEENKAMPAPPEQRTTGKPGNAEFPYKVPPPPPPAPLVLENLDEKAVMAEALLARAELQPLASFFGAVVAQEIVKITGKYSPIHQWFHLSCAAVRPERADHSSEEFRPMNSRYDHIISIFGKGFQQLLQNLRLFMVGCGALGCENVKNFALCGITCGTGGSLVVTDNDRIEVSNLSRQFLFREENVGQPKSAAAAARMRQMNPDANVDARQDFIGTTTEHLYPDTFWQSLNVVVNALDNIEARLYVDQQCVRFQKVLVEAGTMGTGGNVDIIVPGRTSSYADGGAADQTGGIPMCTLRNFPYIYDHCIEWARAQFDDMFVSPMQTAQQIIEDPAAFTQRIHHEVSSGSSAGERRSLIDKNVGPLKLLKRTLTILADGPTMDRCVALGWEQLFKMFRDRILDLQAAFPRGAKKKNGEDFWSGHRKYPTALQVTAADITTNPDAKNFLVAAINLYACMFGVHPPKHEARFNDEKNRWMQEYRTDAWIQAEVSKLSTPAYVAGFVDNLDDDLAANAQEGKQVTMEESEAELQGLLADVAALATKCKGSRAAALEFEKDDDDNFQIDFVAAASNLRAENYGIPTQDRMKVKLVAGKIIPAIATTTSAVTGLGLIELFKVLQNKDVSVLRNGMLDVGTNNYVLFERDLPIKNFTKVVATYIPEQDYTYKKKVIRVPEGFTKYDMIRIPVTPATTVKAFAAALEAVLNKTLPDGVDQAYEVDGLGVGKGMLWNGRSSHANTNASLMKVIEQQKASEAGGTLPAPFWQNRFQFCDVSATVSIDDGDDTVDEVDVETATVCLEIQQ

[3] = molecular target: Sialic acid-binding Ig-like lectin 9 (Homo sapiens) (UniProt Q9Y336); assay: Hs-Siglec9 ALPHAscreen SOP 20170721; conditions: 10 µM
Sequence of Sialic acid-binding Ig-like lectin 9 (Homo sapiens) (Q9Y336 whole entry): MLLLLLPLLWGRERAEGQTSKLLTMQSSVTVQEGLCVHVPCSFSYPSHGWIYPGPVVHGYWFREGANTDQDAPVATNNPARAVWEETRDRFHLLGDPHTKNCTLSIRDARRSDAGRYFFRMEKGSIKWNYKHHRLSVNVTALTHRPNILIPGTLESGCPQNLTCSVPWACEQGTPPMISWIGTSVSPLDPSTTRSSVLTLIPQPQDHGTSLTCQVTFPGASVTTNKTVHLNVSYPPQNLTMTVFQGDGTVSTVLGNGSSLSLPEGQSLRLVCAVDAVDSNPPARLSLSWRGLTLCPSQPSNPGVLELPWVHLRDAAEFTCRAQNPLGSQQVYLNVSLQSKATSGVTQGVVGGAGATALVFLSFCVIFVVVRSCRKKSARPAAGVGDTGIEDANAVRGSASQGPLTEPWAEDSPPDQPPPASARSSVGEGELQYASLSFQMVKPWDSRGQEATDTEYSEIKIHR

[4] = tested on: Trypanosoma cruzi; assay: Trypanosoma cruzi phosphomannomutase and mannose-1-phosphate guanylyltransferase assay; type: functional; conditions: 10 µM
[5] = molecular target: T2, Arginase-2, mitochondrial (Homo sapiens) (UniProt P78540); assay: in vitro enzyme assay to detect the production of urea directly proportional to the activity of Arginase II; type: functional; conditions: 33.3 µM; further: in the data most compounds retested in dose-response had high values
T2 sequence (whole entry): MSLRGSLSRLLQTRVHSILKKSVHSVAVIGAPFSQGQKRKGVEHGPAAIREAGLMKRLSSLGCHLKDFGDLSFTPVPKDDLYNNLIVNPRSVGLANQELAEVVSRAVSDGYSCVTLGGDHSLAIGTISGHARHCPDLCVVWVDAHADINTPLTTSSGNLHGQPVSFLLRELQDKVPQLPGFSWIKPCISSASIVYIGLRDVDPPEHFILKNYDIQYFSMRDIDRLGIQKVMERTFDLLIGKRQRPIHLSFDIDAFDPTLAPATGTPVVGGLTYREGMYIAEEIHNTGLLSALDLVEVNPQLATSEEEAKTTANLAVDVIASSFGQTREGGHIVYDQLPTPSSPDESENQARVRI

[6] = molecular target: T3, Proteasome subunit beta (Trypanosoma cruzi) (UniProt O96673); assay: Trypanosoma cruzi proteasome chymotrypsin-like activity (TcProtChymo) assay.; further: in the data most compounds retested in dose-response had high values; type: functional; conditions: 9.37 µM
T3 sequence (whole entry): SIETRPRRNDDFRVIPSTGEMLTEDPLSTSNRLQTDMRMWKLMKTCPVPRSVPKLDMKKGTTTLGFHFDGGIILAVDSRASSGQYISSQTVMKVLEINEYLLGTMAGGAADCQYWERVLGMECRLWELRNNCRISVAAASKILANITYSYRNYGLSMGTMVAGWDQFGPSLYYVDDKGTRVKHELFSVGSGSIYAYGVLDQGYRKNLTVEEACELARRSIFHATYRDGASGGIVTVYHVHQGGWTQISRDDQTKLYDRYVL

[7] = organism: Homo sapiens; assay: To identify inhibition of the IFN signalling (Jak-Stat) pathway via expression of an eGFP reporter gene under the control of an IFN-stimulated response element (ISRE) containing MxA promoter.; type: functional; conditions: 30 µM
[8] = molecular target: T4, Tyrosyl-tRNA synthetase, putative (Trypanosoma cruzi (strain CL Brener)) (UniProt Q4DSP6); assay: Trypanosoma cruzi tyrosyl tRNA synthetase (TcYRS) _High Tyrosine SOP; type: functional; conditions: 30 µM; further: in the data most compounds retested in dose-response had high values
T4 sequence (whole entry): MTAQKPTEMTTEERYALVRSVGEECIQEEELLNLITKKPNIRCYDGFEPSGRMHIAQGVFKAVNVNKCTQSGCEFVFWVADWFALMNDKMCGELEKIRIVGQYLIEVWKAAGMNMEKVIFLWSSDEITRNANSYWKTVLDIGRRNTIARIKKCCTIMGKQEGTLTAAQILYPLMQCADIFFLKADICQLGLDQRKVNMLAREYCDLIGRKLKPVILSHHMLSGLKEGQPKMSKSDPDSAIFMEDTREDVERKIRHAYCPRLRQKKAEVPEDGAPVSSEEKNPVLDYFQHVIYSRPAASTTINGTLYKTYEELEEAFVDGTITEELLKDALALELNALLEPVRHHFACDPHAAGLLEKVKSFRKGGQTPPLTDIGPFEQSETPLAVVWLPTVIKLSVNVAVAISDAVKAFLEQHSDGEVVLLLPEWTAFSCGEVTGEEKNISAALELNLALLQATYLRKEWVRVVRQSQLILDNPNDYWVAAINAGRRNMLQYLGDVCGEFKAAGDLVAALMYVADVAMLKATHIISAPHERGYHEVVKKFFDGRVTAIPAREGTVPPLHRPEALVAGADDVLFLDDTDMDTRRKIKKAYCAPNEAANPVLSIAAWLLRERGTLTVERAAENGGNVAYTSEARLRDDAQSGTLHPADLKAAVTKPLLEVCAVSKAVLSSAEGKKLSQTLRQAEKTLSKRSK

[9] = molecular target: T4, Tyrosyl-tRNA synthetase, putative (Trypanosoma cruzi (strain CL Brener)); assay: Trypanosoma cruzi tyrosyl tRNA synthetase (TcYRS) SOP; type: functional; conditions: 30 µM
[10] = molecular target: Chromo domain-containing protein 1 (Saccharomyces cerevisiae (strain ATCC 204508 / S288c) (Baker's yeast)) (UniProt P32657); assay: ScCHD-1 Enzyme Inhibition Assay; type: functional; conditions: 30 µM; further: in the data most compounds retested in dose-response had high values
Sequence of Chromo domain-containing protein 1 (Saccharomyces cerevisiae (strain ATCC 204508 / S288c) (Baker's yeast)) (P32657 whole entry, the tested form may be a part): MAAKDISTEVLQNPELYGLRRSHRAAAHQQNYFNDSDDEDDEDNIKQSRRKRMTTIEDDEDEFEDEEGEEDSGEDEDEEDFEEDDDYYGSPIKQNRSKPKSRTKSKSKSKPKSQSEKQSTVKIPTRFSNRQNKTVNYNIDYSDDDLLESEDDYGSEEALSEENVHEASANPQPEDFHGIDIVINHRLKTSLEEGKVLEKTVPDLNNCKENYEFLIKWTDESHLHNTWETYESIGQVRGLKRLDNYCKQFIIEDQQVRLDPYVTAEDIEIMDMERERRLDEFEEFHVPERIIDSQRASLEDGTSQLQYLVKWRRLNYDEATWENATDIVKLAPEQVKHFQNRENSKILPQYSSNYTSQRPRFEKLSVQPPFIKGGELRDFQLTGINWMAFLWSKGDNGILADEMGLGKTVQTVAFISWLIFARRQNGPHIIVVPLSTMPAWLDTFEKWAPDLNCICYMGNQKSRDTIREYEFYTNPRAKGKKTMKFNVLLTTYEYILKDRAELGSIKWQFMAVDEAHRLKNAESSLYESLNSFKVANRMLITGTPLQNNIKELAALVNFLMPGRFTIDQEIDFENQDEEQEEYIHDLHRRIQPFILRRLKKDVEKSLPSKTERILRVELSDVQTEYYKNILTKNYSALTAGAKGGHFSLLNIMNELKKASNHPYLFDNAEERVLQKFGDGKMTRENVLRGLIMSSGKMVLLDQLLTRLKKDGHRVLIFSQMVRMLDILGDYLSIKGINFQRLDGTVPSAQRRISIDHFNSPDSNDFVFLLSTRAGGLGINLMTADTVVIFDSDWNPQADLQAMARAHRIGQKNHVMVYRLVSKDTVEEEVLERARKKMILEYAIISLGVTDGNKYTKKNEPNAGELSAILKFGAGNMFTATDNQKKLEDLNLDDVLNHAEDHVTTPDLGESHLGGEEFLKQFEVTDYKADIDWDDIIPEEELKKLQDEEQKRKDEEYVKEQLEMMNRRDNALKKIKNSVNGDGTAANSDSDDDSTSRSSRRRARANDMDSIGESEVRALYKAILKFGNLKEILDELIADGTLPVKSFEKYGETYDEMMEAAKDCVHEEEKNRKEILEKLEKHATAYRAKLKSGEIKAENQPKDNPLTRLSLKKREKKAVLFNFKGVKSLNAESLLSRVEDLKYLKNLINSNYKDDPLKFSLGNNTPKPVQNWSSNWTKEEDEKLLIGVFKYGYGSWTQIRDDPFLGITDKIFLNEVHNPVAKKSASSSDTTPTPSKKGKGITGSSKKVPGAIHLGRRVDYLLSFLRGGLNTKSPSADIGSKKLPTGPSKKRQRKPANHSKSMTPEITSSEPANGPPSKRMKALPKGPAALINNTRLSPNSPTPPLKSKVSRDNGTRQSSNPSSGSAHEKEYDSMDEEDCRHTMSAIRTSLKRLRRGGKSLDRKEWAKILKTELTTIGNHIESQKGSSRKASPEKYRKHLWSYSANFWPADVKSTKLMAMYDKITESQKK

Compound | Percent Effect [1] [%] | Percent Effect [2] [%] | Percent Effect [3] [%] | Percent Effect [4] [%] | Percent Effect [5] [%] | Percent Effect [6] [%] | Percent Effect [7] [%] | Percent Effect [8] [%] | Percent Effect [9] [%] | Percent Effect [10] [%]
C[C@@H]1C(=O)NC[C@H]2CN(CCc3ccccc3)C[C@H]21 | -0.103 | 16.9 | 0.474 | 1.5 | 2.74 | 11.4 | 2.51 | 11.6 | 20 | -8.42
CC(Nc1cccc(CN2CCOC2=O)c1)C(=O)N1CCNC1=O (stereo not given) | -10.4 | 7.69 | 2.33 | -5.16 | -2.46 | 2.3 | 28.2 | 2.39 | 8.43 | -2.72
CC(C)c1cc(C(F)(F)F)n2nc(CCC(=O)O)nc2n1 | 1.24 | 14.7 | -8.51 | -3.94 | 2.65 | 10.5 | 19.8 | 6.35 | 7.5 | -17.9
CN(C)S(=O)(=O)N1CCN(c2ccnc(N3CCCC3)n2)CC1 | -3.6 | -2.7 | -0.53 | 3.01 | -1.75 | 8.39 | -13.3 | 3.72 | 4.88 | -0.866
CCOc1ccccc1C(=O)N1CCCC1c1ncc2c(n1)CCNC2 (stereo not given) | -5.15 | 4 | -1.2 | -5.72 | -4.42 | 7.06 | 10.5 | -6.35 | -2.5 | -31.8
O=c1c(-c2ccnc(NC3CCOCC3)n2)cnc2sc(Cl)cn12 | 5.59 | 16 | -4.95 | -8.63 | -2.66 | 17.7 | 12 | 1.58 | 0 | -10.8
CC(C)N(C)CC(=O)N1CCCC(c2ccc(C(=O)O)cc2)C1 (stereo not given) | -7.71 | 5.41 | 3.58 | 8.44 | -1.05 | 1.71 | -11.9 | 7.98 | 17.1 | -2.58
Cc1c(O)oc(-c2ccc(Br)cc2)nc1=O | -4.74 | -73.3 | -12.4 | 2.96 | -4.87 | 12.6 | 12.7 | 3.17 | 15 | -18.8
Cc1cc(NC(=O)CN2CCCC2c2noc(C(C)C)n2)n(C)n1 (stereo not given) | 0.91 | -42.7 | 2.01 | 0 | -0.444 | 4.67 | -3.3 | 2.63 | 5.13 | 0.723
CCCN(CC)C(=O)c1cc2c(c3ccccc3n2C)n1C(=O)N(C)C | -6.54 | 11.7 | 4.77 | 0.292 | 4.05 | 6.27 | -7.65 | 6.84 | 10.3 | -0.293
O=C(Cc1cccs1)N1CC[C@H]2[C@@H]1CCC(=O)N2c1cccnc1 | -2.81 | 29.9 | -3.71 | -1.31 | 1.37 | 16.1 | -2.71 | 3.87 | 7.5 | -11
Cc1cc(CN(C)C(=O)NCC(C)N2CCc3ccccc32)no1 (stereo not given) | -2.85 | -2.6 | 14.4 | 1.31 | -2.25 | -2.46 | -9.63 | 7.84 | 7.06 | 4.85
CCOCC1CN(S(C)(=O)=O)Cc2cnn(CC3CCOCC3)c21 (stereo not given) | -3.9 | 1.3 | -0.726 | -5.94 | -5.26 | 10.5 | 0.606 | 3.68 | 12.8 | -2.94
CC(C)CN1C[C@@H]2CN(C(=O)[C@H]3CCCO3)C[C@@H]2C1=O | -2.4 | 16.9 | -1.93 | -7.13 | 3.65 | 5.06 | 7.85 | -5.8 | 12.5 | -5.7
Cc1cnc(CN2CCCC(c3cc(C(F)(F)F)[nH]n3)C2)cn1 (stereo not given) | -4.31 | 2.67 | 2.93 | -2.21 | 3.55 | 2.97 | 10.5 | 4.74 | 17.9 | -4.75
CNc1ccc(CC2CCCN(C(=O)c3cnc(C)nc3)C2)nn1 (stereo not given) | 0.212 | 12 | -9.66 | -0.197 | 4.87 | 17.1 | 12.2 | 5.29 | 12.5 | -20.6
Cc1nc(CNC(=O)NCC(O)c2ccc(F)cc2F)cs1 (stereo not given) | 0.239 | 13.3 | -2.61 | -4.62 | 2.22 | 9.75 | -4.09 | 8.95 | 15.4 | -9.8
Cn1cc(C(=O)N2CCCC(n3cccn3)C2)c2ccccc21 (stereo not given) | -1.25 | 8 | -2.42 | -5.62 | 7.09 | 3.65 | 9.06 | 2.63 | 5.13 | -11.9
CCOCC1CN(Cc2cnn(C)c2)Cc2ncn(CC3CC3)c21 (stereo not given) | -6.63 | -1.3 | 9.29 | -1.66 | -3.64 | 2.21 | 10.9 | 1.58 | -5.13 | 0.231
Cc1cnc(C(=O)N2CCCCC2c2[nH]ncc2S(C)(=O)=O)cn1 (stereo not given) | -1.18 | 4 | 4.14 | -0.986 | -1.77 | 4.93 | -6.39 | 6.35 | 12.5 | -18.4
CCc1nc(C2CCCN2CCc2ccccn2)no1 (stereo not given) | 0.816 | 20.5 | -18.3 | 5.35 | 1.23 | 18.7 | 23.6 | 10.1 | 20.5 | -7.66
